Where a name gives a salt, the structure may show the parent alone.
How the values were obtained:
Conditions in all cases: treatment time: 24 h
A549-GM130-SQSTM1 [1] = assay: lowest phenotypically active concentration; higher = less potent
How it was run: (§1)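 Live-cell features were measured per well and normalised to solvent control wells after fifteen gene-edited A549, HepG2 and WPMY1 reporter lines had been treated for 24 h at 0.3, 1, 3 or 9 µM in four wells each. A condition was deviating when ≥3 of 4 wells sat beyond the 95th percentile of control Euclidean distances. It was reproducible when the median replicate Pearson correlation exceeded the 95th percentile of non-replicates. Phenotypic activity demanded both.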

A549-ACTB-RAB5A [2] = assay: phenotypically active (imaging signature differs from DMSO and reproducible) at any of 0.3-9 uM (binary (1 = active, 0 = inactive)); higher = active
How it was run: as §1

A549-CANX-COX4 = assay: as above
How it was run: as §1

A549-GM130-SQSTM1 [3] = assay: as above
How it was run: as §1

A549-TP53BP1-CLTA = assay: as above
How it was run: as §1

A549-TUBA1B-RELA = assay: as above
How it was run: as §1

HepG2-ACTB-RAB5A = assay: as above
How it was run: as §1

HepG2-CANX-COX4 [4] = assay: as above
How it was run: as §1

HepG2-GM130-SQSTM1 = assay: as above
How it was run: as §1

HepG2-TP53BP1-CLTA = assay: as above
How it was run: as §1

HepG2-TUBA1B-RELA = assay: as above
How it was run: as §1

WPMY1-ACTB-RAB5A = assay: as above
How it was run: as §1

WPMY1-CANX-COX4 [5] = assay: as above
How it was run: as §1

WPMY1-GM130-SQSTM1 [6] = assay: as above
How it was run: as §1

WPMY1-TP53BP1-CLTA = assay: as above
How it was run: as §1

WPMY1-TUBA1B-RELA = assay: as above
How it was run: as §1

A549-ACTB-RAB5A [7] = assay: lowest phenotypically active concentration; higher = less potent
How it was run: as §1

WPMY1-CANX-COX4 [8] = assay: as above
How it was run: as §1

WPMY1-GM130-SQSTM1 [9] = assay: as above
How it was run: as §1

HepG2-CANX-COX4 [10] = assay: as above
How it was run: as §1

Row | SMILES | lowest phenotypically active concentration (A549-GM130-SQSTM1 [1]) | phenotypically active (A549-ACTB-RAB5A [2]) | phenotypically active (A549-CANX-COX4) | phenotypically active (A549-GM130-SQSTM1 [3]) | phenotypically active (A549-TP53BP1-CLTA) | phenotypically active (A549-TUBA1B-RELA) | phenotypically active (HepG2-ACTB-RAB5A) | phenotypically active (HepG2-CANX-COX4 [4]) | phenotypically active (HepG2-GM130-SQSTM1) | phenotypically active (HepG2-TP53BP1-CLTA) | phenotypically active (HepG2-TUBA1B-RELA) | phenotypically active (WPMY1-ACTB-RAB5A) | phenotypically active (WPMY1-CANX-COX4 [5]) | phenotypically active (WPMY1-GM130-SQSTM1 [6]) | phenotypically active (WPMY1-TP53BP1-CLTA) | phenotypically active (WPMY1-TUBA1B-RELA) | lowest phenotypically active concentration (A549-ACTB-RAB5A [7]) | lowest phenotypically active concentration (WPMY1-CANX-COX4 [8]) | lowest phenotypically active concentration (WPMY1-GM130-SQSTM1 [9]) | lowest phenotypically active concentration (HepG2-CANX-COX4 [10])
1 | COc1ccc(CCc2nc3c(C)c(-c4c(C)noc4C)c(C)cc3n2CCN2CCOCC2)cc1 | 9 µM | 0 (inactive) | 0 (inactive) | 1 (active) | 0 (inactive) | 0 (inactive) | 0 (inactive) | 0 (inactive) | 0 (inactive) | 0 (inactive) | 0 (inactive) | 0 (inactive) | 0 (inactive) | 0 (inactive) | 0 (inactive) | 0 (inactive) |  |  |  | 
2 | O=C(COc1cccc2c(=O)[nH]ccc12)c1ccccc1 | 9 µM | 0 (inactive) | 0 (inactive) | 1 (active) | 0 (inactive) | 0 (inactive) | 0 (inactive) | 0 (inactive) | 0 (inactive) | 0 (inactive) | 0 (inactive) | 0 (inactive) | 0 (inactive) | 0 (inactive) | 0 (inactive) | 0 (inactive) |  |  |  | 
3 | COc1cc2nc3occc3c(OC)c2cc1OC [Kokusaginine] | 3 µM | 0 (inactive) | 0 (inactive) | 1 (active) | 0 (inactive) | 0 (inactive) | 0 (inactive) | 0 (inactive) | 0 (inactive) | 0 (inactive) | 0 (inactive) | 0 (inactive) | 0 (inactive) | 0 (inactive) | 0 (inactive) | 0 (inactive) |  |  |  | 
4 | O=C(O/N=C1\c2ccccc2-c2nc3ccccc3nc21)c1ccco1 |  | 1 (active) | 0 (inactive) | 0 (inactive) | 0 (inactive) | 0 (inactive) | 0 (inactive) | 0 (inactive) | 0 (inactive) | 0 (inactive) | 0 (inactive) | 1 (active) | 1 (active) | 0 (inactive) | 1 (active) | 1 (active) | 9 µM | 9 µM |  | 
5 | O=c1c(-c2ccc(O)cc2)coc2cc(O)cc(O)c12 [Genistein] | 9 µM | 0 (inactive) | 0 (inactive) | 1 (active) | 1 (active) | 1 (active) | 0 (inactive) | 0 (inactive) | 0 (inactive) | 0 (inactive) | 0 (inactive) | 1 (active) | 1 (active) | 0 (inactive) | 1 (active) | 1 (active) |  | 9 µM |  | 
6 | Cc1cccc(C)c1OCC(C)N (stereo unspecified) [mexiletine] |  | 0 (inactive) | 1 (active) | 0 (inactive) | 1 (active) | 0 (inactive) | 1 (active) | 0 (inactive) | 0 (inactive) | 0 (inactive) | 0 (inactive) | 0 (inactive) | 0 (inactive) | 1 (active) | 0 (inactive) | 0 (inactive) |  |  | ≤ 0.3 µM | 
7 | C[C@@H]1CCN(C(=O)CC#N)C[C@@H]1N(C)c1ncnc2[nH]ccc12 |  | 1 (active) | 0 (inactive) | 0 (inactive) | 0 (inactive) | 0 (inactive) | 0 (inactive) | 1 (active) | 1 (active) | 1 (active) | 0 (inactive) | 0 (inactive) | 0 (inactive) | 0 (inactive) | 0 (inactive) | 0 (inactive) | 9 µM |  |  | 9 µM
8 | O=C1NCCCc2c1oc1ccc(O)cc21 |  | 1 (active) | 0 (inactive) | 0 (inactive) | 0 (inactive) | 0 (inactive) | 0 (inactive) | 1 (active) | 0 (inactive) | 0 (inactive) | 1 (active) | 1 (active) | 0 (inactive) | 1 (active) | 0 (inactive) | 1 (active) | 9 µM |  | 9 µM | 9 µM
9 | OCCOCCN1CCN(C2=Nc3ccccc3Sc3ccccc32)CC1 [Quetiapine hemifumarate] | 9 µM | 0 (inactive) | 0 (inactive) | 1 (active) | 0 (inactive) | 0 (inactive) | 0 (inactive) | 0 (inactive) | 0 (inactive) | 0 (inactive) | 0 (inactive) | 0 (inactive) | 0 (inactive) | 0 (inactive) | 0 (inactive) | 0 (inactive) |  |  |  | 
10 | Cn1cc(-c2ccc3nnc(Sc4ccc5ncccc5c4)n3n2)cn1 |  | 0 (inactive) | 1 (active) | 0 (inactive) | 1 (active) | 0 (inactive) | 1 (active) | 0 (inactive) | 0 (inactive) | 0 (inactive) | 0 (inactive) | 0 (inactive) | 0 (inactive) | 1 (active) | 0 (inactive) | 0 (inactive) |  |  | 1 µM | 
11 | Cc1cc(C(C)Nc2ccccc2)c2nc(N3CCOCC3)cc(=O)n2c1 (stereo unspecified) |  | 1 (active) | 0 (inactive) | 0 (inactive) | 0 (inactive) | 0 (inactive) | 1 (active) | 0 (inactive) | 0 (inactive) | 0 (inactive) | 0 (inactive) | 0 (inactive) | 1 (active) | 1 (active) | 0 (inactive) | 0 (inactive) | 9 µM | 9 µM | 9 µM | 
12 | COC(=O)C1=CO[C@@H](C)[C@H]2CN3CCc4c([nH]c5ccccc45)[C@@H]3C[C@H]12 [Ajmalicine hydrochloride] |  | 0 (inactive) | 1 (active) | 0 (inactive) | 0 (inactive) | 0 (inactive) | 1 (active) | 1 (active) | 0 (inactive) | 1 (active) | 0 (inactive) | 0 (inactive) | 1 (active) | 1 (active) | 0 (inactive) | 0 (inactive) |  | 9 µM | 3 µM | 9 µM
13 | Cc1c[nH]c2ncnc(-c3ccc(NC(=O)N(CCO)c4ccccc4)cc3)c12 |  | 1 (active) | 0 (inactive) | 0 (inactive) | 0 (inactive) | 0 (inactive) | 0 (inactive) | 0 (inactive) | 0 (inactive) | 0 (inactive) | 0 (inactive) | 0 (inactive) | 0 (inactive) | 0 (inactive) | 0 (inactive) | 1 (active) | 9 µM |  |  | 
14 | CCCOc1ccn2c(C(C)=O)cc(-c3ccccc3S(C)(=O)=O)c2c1 | 9 µM | 0 (inactive) | 0 (inactive) | 1 (active) | 0 (inactive) | 0 (inactive) | 0 (inactive) | 0 (inactive) | 0 (inactive) | 0 (inactive) | 0 (inactive) | 0 (inactive) | 0 (inactive) | 0 (inactive) | 0 (inactive) | 0 (inactive) |  |  |  | 
15 | C=C1CC[C@H](O)C/C1=C\C=C1\CCC[C@]2(C)[C@@H]([C@H](C)/C=C/[C@H](C)C(C)C)CC[C@@H]12 [Calciferol] | 9 µM | 0 (inactive) | 0 (inactive) | 1 (active) | 0 (inactive) | 0 (inactive) | 0 (inactive) | 0 (inactive) | 0 (inactive) | 0 (inactive) | 0 (inactive) | 0 (inactive) | 0 (inactive) | 0 (inactive) | 0 (inactive) | 0 (inactive) |  |  |  | 
16 | O=c1cc(N2CCOCC2)oc2c(-c3ccccc3)cccc12 | 9 µM | 0 (inactive) | 0 (inactive) | 1 (active) | 1 (active) | 1 (active) | 1 (active) | 0 (inactive) | 1 (active) | 1 (active) | 1 (active) | 1 (active) | 1 (active) | 1 (active) | 1 (active) | 0 (inactive) |  | 9 µM | ≤ 0.3 µM | 
17 | Cc1cccc(-c2n[nH]cc2-c2ccc(F)c(-c3cnn(CCO)c3)c2)n1 |  | 1 (active) | 0 (inactive) | 0 (inactive) | 0 (inactive) | 0 (inactive) | 0 (inactive) | 1 (active) | 0 (inactive) | 1 (active) | 0 (inactive) | 1 (active) | 1 (active) | 1 (active) | 1 (active) | 1 (active) | 9 µM | 9 µM | 9 µM | 9 µM
18 | CC(=O)S[C@@H]1CC2=CC(=O)CC[C@]2(C)[C@H]2CC[C@@]3(C)[C@@H](CC[C@@]34CCC(=O)O4)[C@H]12 [spironolactone] |  | 1 (active) | 0 (inactive) | 0 (inactive) | 0 (inactive) | 0 (inactive) | 0 (inactive) | 0 (inactive) | 0 (inactive) | 0 (inactive) | 0 (inactive) | 0 (inactive) | 0 (inactive) | 1 (active) | 0 (inactive) | 0 (inactive) | 9 µM |  | 9 µM | 
19 | CCOC(=O)C1=C[C@]2(CC)CCCN3CCc4c(n1c1ccccc41)[C@@H]32 [Vinpocetine] |  | 1 (active) | 0 (inactive) | 0 (inactive) | 0 (inactive) | 0 (inactive) | 1 (active) | 0 (inactive) | 0 (inactive) | 0 (inactive) | 0 (inactive) | 0 (inactive) | 0 (inactive) | 1 (active) | 0 (inactive) | 0 (inactive) | 9 µM |  | 9 µM | 
20 | N=C(N)NC(=N)NCCc1ccccc1 [phenformin] | 9 µM | 0 (inactive) | 1 (active) | 1 (active) | 0 (inactive) | 0 (inactive) | 0 (inactive) | 0 (inactive) | 0 (inactive) | 0 (inactive) | 0 (inactive) | 0 (inactive) | 0 (inactive) | 0 (inactive) | 0 (inactive) | 0 (inactive) |  |  |  | 
21 | CCOC(=O)N1CCC(=C2c3ccc(Cl)cc3CCc3cccnc32)CC1 [loratadine] |  | 1 (active) | 0 (inactive) | 0 (inactive) | 0 (inactive) | 0 (inactive) | 0 (inactive) | 1 (active) | 0 (inactive) | 0 (inactive) | 0 (inactive) | 0 (inactive) | 0 (inactive) | 0 (inactive) | 0 (inactive) | 0 (inactive) | 9 µM |  |  | 3 µM
22 | N=C1NC(=O)/C(=C\c2ccc(O)cc2)S1 [Mirin] |  | 1 (active) | 0 (inactive) | 0 (inactive) | 0 (inactive) | 0 (inactive) | 0 (inactive) | 0 (inactive) | 0 (inactive) | 0 (inactive) | 0 (inactive) | 1 (active) | 0 (inactive) | 0 (inactive) | 0 (inactive) | 0 (inactive) | 9 µM |  |  | 
23 | Cc1nc2sccn2c(=O)c1CCN1CCC(=C(c2ccc(F)cc2)c2ccc(F)cc2)CC1 [Ritanserin] |  | 1 (active) | 0 (inactive) | 0 (inactive) | 0 (inactive) | 0 (inactive) | 0 (inactive) | 0 (inactive) | 1 (active) | 0 (inactive) | 1 (active) | 0 (inactive) | 0 (inactive) | 1 (active) | 0 (inactive) | 0 (inactive) | 9 µM |  | 9 µM | 
